# From publication PMC4336329 (PLoS ONE, 2015)
# About 14,000 (4.5%) of roughly 310,000 compounds showed an effect of 50% or more. The effect is printed as a negative number. What follows is part of a selection rich in strong results, with near analogues and random picks from the rest.
# Target: human ether-à-go-go-related gene (hERG) potassium channel (human, UniProt Q12809)
# Test: primary screen, population patch clamp on CHO cells stably expressing hERG; higher = less effect of the substance
# 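Note: peak tail current of the secondary pulse compared with the same well before compound.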
# Chain of human ether-à-go-go-related gene (hERG) potassium channel (Q12809 whole entry, looked up): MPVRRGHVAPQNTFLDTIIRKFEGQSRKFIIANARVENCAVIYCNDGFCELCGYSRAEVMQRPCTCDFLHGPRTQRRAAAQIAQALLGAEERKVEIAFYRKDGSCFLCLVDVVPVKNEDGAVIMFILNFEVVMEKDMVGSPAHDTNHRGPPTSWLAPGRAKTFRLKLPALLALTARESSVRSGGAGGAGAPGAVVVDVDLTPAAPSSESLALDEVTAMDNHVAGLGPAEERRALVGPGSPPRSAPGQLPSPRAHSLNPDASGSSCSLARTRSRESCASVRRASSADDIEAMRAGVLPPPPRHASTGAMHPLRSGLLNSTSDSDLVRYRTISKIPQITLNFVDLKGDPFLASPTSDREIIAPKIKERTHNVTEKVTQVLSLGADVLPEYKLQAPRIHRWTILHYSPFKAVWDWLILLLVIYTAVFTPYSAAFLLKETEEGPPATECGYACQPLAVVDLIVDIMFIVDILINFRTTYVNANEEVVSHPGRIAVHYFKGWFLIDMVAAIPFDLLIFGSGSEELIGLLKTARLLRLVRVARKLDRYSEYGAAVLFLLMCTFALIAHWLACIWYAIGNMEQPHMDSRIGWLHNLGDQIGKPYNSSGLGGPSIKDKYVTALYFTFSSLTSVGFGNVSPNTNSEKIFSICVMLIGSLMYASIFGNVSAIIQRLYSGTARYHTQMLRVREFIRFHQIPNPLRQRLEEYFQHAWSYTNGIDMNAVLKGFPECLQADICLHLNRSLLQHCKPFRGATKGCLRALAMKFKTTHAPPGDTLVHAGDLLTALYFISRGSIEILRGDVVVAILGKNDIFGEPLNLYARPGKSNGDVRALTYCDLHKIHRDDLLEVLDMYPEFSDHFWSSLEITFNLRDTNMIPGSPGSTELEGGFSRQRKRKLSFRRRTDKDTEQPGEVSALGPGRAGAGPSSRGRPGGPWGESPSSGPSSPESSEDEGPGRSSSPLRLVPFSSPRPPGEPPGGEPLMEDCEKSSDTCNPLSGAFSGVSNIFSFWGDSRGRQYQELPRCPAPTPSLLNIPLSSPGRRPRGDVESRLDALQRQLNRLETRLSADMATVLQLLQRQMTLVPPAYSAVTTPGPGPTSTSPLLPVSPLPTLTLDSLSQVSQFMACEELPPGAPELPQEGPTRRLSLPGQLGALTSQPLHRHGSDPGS
row,Compound,"hERG current change (%, negative = inhibition) at 10uM [%]"
1,CCn1c(CCNC(=O)c2cccs2)nnc1SCC(=O)c1ccc(OC)cc1,7.05
2,Cc1cc(C)n2nc(C(=O)OCC(=O)Nc3ccc4c(c3)OCCO4)nc2n1,3.56
3,CSc1ncccc1C(=O)Nc1cccc(S(=O)(=O)N2CCCCC2)c1,-64.3
4,CC12COC3(C(=O)Nc4ccc([N+](=O)[O-])cc4)CC1CCC32C (stereo not shown),-32.1
5,COc1ccc(-c2c(C)oc3c(CN4CCOCC4)c(O)ccc3c2=O)cc1,7.31
6,COc1ccc(N2CCN(C(=O)Cn3cnc4c(cnn4-c4ccc(C)cc4)c3=O)CC2)cc1,-9.24
7,O=C(Cc1cccs1)Nc1ccc(S(=O)(=O)N2CCCC2)cc1,10.6
8,C=CC[N+]1(CC#Cc2ccccc2)CCCC1.[Br-],18.4
9,COc1ccc(C2=NN(C(=O)c3ccco3)C(c3ccco3)C2)cc1OC (stereo not shown),7.24
10,COCc1ccc([C@@H]2C[C@H]3CN(Cc4cccc(Cl)c4)C(=O)[C@]34CCCN24)o1,-31
11,CCC1(c2ccc(F)cc2)NC(=O)N(CC(=O)N2CC(=O)Nc3ccccc32)C1=O (stereo not shown),-5.52
12,Cc1cc(=O)[nH]c2c(C)cc(S(=O)(=O)N3CCCCC3)cc12,4.69
13,CC(=O)c1cc(CN2CCN(CCC(C)C)C(CCO)C2)cs1 (stereo not shown),-5.53
14,CCOC(=O)C1=NN(C(=O)c2ccc(OC)cc2)C(O)(c2ccc(Cl)cc2)C1 (stereo not shown),-75.5
15,COc1cc(CN(C)Cc2cc(=O)oc3cc(C)c(Cl)cc23)ccc1OC(F)F,12
16,CC(=O)N1CCC(C(=O)N2CCN(S(=O)(=O)c3ccc(F)cc3)CC2)CC1,-1.33
17,COc1ccccc1C(=O)NCc1ccccn1,18.4
18,CCOc1ccc(C(=O)Nc2ccccc2C#N)cc1[N+](=O)[O-],-55.6
19,CCCCS(=O)(=O)Nc1ccc(C(=O)NCC2CCCO2)cc1 (stereo not shown),-4.69
20,COC(=O)c1ccc(N2C(=O)Nc3ccccc3N2O)cc1,12.5
21,Cc1ccc(C(=O)NCC(=O)OCCOc2cccc(Cl)c2)cc1,-7.72
22,CC(C)=C(NC(=O)c1ccccc1)C(=O)NCCc1nc2ccccc2[nH]1,9.91
23,O=C(O)CCc1cccnc1,7.55
24,O=C(NCCc1ccc(Cl)cc1)C1CCCN1C(=O)Nc1ccccc1 (stereo not shown),-11.5
25,Cc1ccc(S(=O)(=O)N2CCN(C(=O)C3CCN(C(=O)c4ccc(F)cc4)CC3)CC2)c(C)c1,-55.7
26,c1ccc(-n2nnnc2Oc2ccc(-n3ccnc3)cc2)cc1,-54
27,COc1ccc(/C=c2/sc3nc(-c4ccccc4)c(-c4ccccc4)n3c2=O)cc1,-13.9
28,Cc1cc(C(=O)CS(=O)(=O)c2ccc(Cl)cc2)cc(C)c1O,16.6

row,Compound,"hERG current change (%, negative = inhibition) at 10uM [%]"
1,O=C(NCC(c1ccco1)N1CCCC1)c1ccc(S(=O)(=O)Nc2ccccc2Cl)cc1 (stereo not shown),-11.6
2,O=C(c1ccc(Cl)c(S(=O)(=O)NCc2ccccc2)c1)N1CCN(c2ccccn2)CC1,-50.3
3,Cc1cc(NC(=O)C(C)SCC(=O)OCC(=O)N(C)c2ccccc2)no1 (stereo not shown),-7
4,O=C1CC(c2ccco2)CC(O)=C1C=NCCN1CCN(C(=O)Nc2ccc(Cl)cc2)CC1 (stereo not shown),-66.4
5,COc1ccc(N2CCN(CCN3C(=O)c4ccccc4C3=O)CC2)cc1,17.6
6,Cc1ccccc1CSCCNC(=O)CCSc1ccccc1,2.74
7,C=CCn1c(SCCC#N)nnc1-c1ccncc1,-4.28
8,CC(CCc1ccc(O)cc1)NC(c1ccccc1)c1ccc(Cl)cc1 (stereo not shown),-14.3
9,Br.CC1CCCC(C)N1Cc1cn2ccccc2n1 (stereo not shown),7.29
10,Cc1cccc(NS(=O)(=O)c2ccc(C(=O)NCCCN3CCCC3=O)cc2)c1C,4.04
11,CC(C)NC(=O)COc1coc(CN2CCN(C(=O)c3ccco3)CC2)cc1=O,10.3
12,C=CCNc1ncnc2c1[nH]c1ccc(Cl)cc12,-7.82
13,OC1(CNCc2cn[nH]c2-c2cc3ccccc3o2)CCCCC1,-28.7
14,Cc1ccc(CNCC(O)(c2ccc(F)cc2)c2ccc(F)cc2)cc1,-56.4
15,O=C(c1cc(COc2cccc(C(F)(F)F)c2)on1)N1CCC(c2ccncc2)CC1,-78.8
16,CCOc1ccccc1NC(=O)CSc1nnc2ccc(-c3cccnc3)nn12,-25.8
17,Cc1cc(-c2ccccc2)cc(-c2ccccc2)[n+]1CCc1ccccc1.[O-][Cl+3]([O-])([O-])[O-],-76.5
18,CC(C(=O)NCc1ccc2c(c1)OCO2)N1c2cccc3cccc(c23)S1(=O)=O (stereo not shown),-22.7
19,CCC(C(=O)Nc1ccc(C(C)C)cc1)c1ccccc1 (stereo not shown),11.8
20,C[N+]1(CCC(C(N)=O)(c2ccccc2)c2ccccc2)CCCCC1.[Br-],10.7
21,CC(C)c1ccc(Nc2nnc(SCC(=O)c3nnc(-c4ccccc4)o3)s2)cc1,22.2
22,N#Cc1ccccc1S(=O)(=O)N1CCC(C(=O)NCc2ccccc2CN2CCCC2)CC1,-69.1
23,CCc1ccc(/C=C2\Oc3cc(OS(C)(=O)=O)ccc3C2=O)cc1,11.8
24,Cc1cccc(Nc2ncnc(N)n2)c1,15.6
25,CC1=CC(C)C2COC(c3ccc[n+](C)c3)C1C2C.[I-] (stereo not shown),14.3
26,CCS(=O)(=O)c1nc(S(=O)(=O)c2ccc(Cl)cc2)c(N2CCC3(CC2)OCCO3)s1,-51.5
27,O=C(N/N=C/c1cccnc1)c1ccc2c(c1)OCCO2,8.1
